ChEMBL document CHEMBL3988442, “University of Dundee, Small-Polar-MMV Screening Library” (2021)
For some assays here: Measured potencies and affinities stand elsewhere.

Columns and labels:
Parameters in all cases: scale not given: direction of the effect not stated beside the values
[1] = molecular target: Protein translocase subunit SecA (Escherichia coli (strain K12)) (UniProt P10408); test: Assay to Identify E. coli SecA ATPase Inhibitors; format: functional; settings: 30 µM
[2] = molecular target: T1, Ubiquitin-activating enzyme e1, putative (Leishmania donovani (strain BPK282A1)) (UniProt E9BSI1); test: Leishmania donovani Ubiquitin Activating Enzyme (LdE1); format: functional; settings: 30 µM
T1 sequence (whole entry): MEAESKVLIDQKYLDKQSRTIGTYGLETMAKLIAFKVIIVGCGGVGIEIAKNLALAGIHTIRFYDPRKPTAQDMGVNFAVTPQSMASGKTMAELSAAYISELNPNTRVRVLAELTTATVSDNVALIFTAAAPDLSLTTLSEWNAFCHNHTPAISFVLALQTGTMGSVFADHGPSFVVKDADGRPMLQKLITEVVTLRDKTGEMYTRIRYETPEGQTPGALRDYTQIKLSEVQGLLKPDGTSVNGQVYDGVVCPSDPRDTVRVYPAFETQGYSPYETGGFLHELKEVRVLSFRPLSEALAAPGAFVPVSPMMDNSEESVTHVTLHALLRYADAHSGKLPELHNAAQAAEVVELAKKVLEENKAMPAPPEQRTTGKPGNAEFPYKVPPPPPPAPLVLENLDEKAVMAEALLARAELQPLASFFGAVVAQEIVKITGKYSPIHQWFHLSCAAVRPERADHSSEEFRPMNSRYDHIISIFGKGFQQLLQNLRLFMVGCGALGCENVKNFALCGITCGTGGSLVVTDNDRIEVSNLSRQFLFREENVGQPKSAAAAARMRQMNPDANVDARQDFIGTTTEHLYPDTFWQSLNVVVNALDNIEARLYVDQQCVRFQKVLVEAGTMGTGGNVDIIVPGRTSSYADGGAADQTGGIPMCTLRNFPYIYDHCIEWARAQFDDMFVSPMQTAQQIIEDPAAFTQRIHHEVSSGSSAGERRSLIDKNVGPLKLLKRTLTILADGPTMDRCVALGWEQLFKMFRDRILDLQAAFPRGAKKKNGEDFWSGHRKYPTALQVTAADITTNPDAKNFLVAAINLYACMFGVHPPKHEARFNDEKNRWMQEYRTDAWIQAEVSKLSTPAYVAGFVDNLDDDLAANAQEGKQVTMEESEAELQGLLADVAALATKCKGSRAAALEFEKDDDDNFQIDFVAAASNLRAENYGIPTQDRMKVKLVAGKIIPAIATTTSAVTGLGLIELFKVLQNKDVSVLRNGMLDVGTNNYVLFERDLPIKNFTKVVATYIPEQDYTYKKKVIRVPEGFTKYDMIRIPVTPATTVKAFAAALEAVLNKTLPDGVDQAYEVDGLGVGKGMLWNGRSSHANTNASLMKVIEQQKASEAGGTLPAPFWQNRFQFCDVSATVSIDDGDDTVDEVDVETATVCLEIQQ

[3] = molecular target: AMP-activated protein kinase, AMPK (Homo sapiens) (UniProt P54646+O43741+P54619+Q9UGJ0+Q9Y478+Q13131+Q9UGI9); test: AMP-dependent Kinase enzyme assay. An in vitro enzyme assay that detects ADP turnover that is directly proportional to AMPK activity. This uses naive AMPK that is activated during the assay with MK-8722; format: functional; settings: 30 µM
[4] = molecular target: Sialic acid-binding Ig-like lectin 9 (Homo sapiens) (UniProt Q9Y336); test: Hs-Siglec9 ALPHAscreen SOP 20170721; settings: 10 µM
Sialic acid-binding Ig-like lectin 9 (Homo sapiens), sequence (Q9Y336 whole entry): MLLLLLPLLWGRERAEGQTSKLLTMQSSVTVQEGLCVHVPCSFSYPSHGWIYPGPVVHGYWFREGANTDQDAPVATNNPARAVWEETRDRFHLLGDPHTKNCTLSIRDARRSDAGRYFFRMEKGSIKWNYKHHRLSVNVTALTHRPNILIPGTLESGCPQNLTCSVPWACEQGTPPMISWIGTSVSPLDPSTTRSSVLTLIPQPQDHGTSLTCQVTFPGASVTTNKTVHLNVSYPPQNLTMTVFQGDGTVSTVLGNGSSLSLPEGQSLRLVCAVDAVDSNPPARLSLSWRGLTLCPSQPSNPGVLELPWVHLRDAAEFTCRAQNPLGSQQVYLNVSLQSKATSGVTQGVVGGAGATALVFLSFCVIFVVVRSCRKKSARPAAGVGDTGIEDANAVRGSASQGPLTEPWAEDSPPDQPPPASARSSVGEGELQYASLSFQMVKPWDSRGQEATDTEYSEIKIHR

Trypanosoma cruzi = test: Trypanosoma cruzi phosphomannomutase and mannose-1-phosphate guanylyltransferase assay; format: functional; settings: 10 µM
[5] = molecular target: T2, Arginase-2, mitochondrial (Homo sapiens) (UniProt P78540); test: in vitro enzyme assay to detect the production of urea directly proportional to the activity of Arginase II; format: functional; settings: 33.3 µM; further: in the data most compounds retested in dose-response had high values
T2 sequence (whole entry): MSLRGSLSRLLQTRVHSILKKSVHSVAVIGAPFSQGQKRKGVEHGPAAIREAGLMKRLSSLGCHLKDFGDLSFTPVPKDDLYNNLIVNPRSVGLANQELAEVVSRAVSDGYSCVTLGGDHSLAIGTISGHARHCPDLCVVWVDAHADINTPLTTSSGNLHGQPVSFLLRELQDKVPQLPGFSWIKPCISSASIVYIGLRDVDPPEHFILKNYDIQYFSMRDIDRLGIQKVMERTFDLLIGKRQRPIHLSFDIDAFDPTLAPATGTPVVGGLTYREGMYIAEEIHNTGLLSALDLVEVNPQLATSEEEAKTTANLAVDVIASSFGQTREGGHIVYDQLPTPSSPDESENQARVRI

[6] = molecular target: T3, Proteasome subunit beta (Trypanosoma cruzi) (UniProt O96673); test: Trypanosoma cruzi proteasome chymotrypsin-like activity (TcProtChymo) assay.; further: in the data most compounds retested in dose-response had high values; format: functional; settings: 9.37 µM
T3 sequence (whole entry): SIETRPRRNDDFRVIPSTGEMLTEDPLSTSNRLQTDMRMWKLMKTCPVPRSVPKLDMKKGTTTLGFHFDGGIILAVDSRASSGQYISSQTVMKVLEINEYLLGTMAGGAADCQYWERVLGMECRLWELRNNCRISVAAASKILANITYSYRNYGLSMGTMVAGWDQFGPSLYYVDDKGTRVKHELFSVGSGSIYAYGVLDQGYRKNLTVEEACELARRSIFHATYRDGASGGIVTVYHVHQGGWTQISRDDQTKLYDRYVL

Homo sapiens = species on record: Homo sapiens; test: To identify inhibition of the IFN signalling (Jak-Stat) pathway via expression of an eGFP reporter gene under the control of an IFN-stimulated response element (ISRE) containing MxA promoter.; format: functional; settings: 30 µM
[7] = molecular target: T4, Tyrosyl-tRNA synthetase, putative (Trypanosoma cruzi (strain CL Brener)) (UniProt Q4DSP6); test: Trypanosoma cruzi tyrosyl tRNA synthetase (TcYRS) _High Tyrosine SOP; format: functional; settings: 30 µM; further: in the data most compounds retested in dose-response had high values
T4 sequence (whole entry): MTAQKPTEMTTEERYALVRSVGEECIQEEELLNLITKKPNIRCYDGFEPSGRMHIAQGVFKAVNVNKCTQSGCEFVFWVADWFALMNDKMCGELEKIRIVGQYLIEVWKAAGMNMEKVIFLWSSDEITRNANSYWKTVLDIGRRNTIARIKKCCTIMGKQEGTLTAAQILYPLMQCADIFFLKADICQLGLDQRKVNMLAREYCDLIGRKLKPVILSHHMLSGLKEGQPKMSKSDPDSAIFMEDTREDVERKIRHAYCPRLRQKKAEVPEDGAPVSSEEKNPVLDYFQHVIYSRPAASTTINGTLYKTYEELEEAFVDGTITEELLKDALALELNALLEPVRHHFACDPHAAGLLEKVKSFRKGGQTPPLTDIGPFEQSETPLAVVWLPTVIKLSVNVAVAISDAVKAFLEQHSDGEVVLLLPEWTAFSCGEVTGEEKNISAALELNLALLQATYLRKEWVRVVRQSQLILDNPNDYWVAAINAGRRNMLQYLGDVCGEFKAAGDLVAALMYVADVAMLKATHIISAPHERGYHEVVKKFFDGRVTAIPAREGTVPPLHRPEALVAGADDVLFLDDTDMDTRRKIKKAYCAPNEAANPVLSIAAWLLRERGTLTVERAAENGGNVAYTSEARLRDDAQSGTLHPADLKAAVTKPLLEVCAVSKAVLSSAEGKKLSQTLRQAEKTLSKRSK

[8] = molecular target: T4, Tyrosyl-tRNA synthetase, putative (Trypanosoma cruzi (strain CL Brener)); test: Trypanosoma cruzi tyrosyl tRNA synthetase (TcYRS) SOP; format: functional; settings: 30 µM
[9] = molecular target: Chromo domain-containing protein 1 (Saccharomyces cerevisiae (strain ATCC 204508 / S288c) (Baker's yeast)) (UniProt P32657); test: ScCHD-1 Enzyme Inhibition Assay; format: functional; settings: 30 µM; further: in the data most compounds retested in dose-response had high values
Chromo domain-containing protein 1 (Saccharomyces cerevisiae (strain ATCC 204508 / S288c) (Baker's yeast)), sequence (P32657 whole entry, the tested form may be a part): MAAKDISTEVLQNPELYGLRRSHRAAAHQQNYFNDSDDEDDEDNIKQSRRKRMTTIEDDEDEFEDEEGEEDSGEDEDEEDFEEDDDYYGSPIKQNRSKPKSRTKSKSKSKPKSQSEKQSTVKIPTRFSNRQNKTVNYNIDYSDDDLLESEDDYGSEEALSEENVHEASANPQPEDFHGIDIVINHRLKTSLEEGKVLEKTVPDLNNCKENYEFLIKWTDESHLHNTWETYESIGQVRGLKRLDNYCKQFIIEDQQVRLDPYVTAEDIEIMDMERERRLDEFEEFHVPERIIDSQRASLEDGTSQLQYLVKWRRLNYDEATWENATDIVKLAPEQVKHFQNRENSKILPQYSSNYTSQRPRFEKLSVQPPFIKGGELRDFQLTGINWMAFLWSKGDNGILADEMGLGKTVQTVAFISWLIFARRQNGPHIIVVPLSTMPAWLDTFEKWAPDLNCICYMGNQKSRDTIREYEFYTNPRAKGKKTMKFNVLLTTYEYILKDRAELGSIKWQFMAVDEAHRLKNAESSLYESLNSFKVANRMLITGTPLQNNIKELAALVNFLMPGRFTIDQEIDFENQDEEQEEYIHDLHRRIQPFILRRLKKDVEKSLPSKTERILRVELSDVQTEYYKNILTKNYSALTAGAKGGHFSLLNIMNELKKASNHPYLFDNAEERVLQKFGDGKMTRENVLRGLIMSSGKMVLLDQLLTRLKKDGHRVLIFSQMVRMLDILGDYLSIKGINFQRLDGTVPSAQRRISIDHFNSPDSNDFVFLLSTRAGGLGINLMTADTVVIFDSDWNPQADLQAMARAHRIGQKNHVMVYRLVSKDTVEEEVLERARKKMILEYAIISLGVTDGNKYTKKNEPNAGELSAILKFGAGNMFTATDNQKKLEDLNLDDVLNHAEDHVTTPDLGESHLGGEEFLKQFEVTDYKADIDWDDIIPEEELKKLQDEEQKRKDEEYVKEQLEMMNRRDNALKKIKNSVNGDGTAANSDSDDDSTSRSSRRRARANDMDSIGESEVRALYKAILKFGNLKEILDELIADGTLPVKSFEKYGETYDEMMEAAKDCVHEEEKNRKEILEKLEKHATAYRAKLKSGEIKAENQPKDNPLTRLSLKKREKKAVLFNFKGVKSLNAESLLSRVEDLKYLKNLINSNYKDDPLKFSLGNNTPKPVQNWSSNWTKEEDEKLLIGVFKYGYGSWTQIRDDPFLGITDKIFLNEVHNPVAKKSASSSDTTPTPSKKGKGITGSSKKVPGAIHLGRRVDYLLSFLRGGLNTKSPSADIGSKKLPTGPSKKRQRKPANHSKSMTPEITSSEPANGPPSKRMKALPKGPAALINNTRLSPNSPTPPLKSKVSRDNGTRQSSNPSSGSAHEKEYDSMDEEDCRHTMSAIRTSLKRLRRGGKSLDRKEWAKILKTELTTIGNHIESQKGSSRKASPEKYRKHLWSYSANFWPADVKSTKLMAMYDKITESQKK

Protein translocase subunit SecA (Escherichia coli (strain K12)), sequence (P10408 whole entry): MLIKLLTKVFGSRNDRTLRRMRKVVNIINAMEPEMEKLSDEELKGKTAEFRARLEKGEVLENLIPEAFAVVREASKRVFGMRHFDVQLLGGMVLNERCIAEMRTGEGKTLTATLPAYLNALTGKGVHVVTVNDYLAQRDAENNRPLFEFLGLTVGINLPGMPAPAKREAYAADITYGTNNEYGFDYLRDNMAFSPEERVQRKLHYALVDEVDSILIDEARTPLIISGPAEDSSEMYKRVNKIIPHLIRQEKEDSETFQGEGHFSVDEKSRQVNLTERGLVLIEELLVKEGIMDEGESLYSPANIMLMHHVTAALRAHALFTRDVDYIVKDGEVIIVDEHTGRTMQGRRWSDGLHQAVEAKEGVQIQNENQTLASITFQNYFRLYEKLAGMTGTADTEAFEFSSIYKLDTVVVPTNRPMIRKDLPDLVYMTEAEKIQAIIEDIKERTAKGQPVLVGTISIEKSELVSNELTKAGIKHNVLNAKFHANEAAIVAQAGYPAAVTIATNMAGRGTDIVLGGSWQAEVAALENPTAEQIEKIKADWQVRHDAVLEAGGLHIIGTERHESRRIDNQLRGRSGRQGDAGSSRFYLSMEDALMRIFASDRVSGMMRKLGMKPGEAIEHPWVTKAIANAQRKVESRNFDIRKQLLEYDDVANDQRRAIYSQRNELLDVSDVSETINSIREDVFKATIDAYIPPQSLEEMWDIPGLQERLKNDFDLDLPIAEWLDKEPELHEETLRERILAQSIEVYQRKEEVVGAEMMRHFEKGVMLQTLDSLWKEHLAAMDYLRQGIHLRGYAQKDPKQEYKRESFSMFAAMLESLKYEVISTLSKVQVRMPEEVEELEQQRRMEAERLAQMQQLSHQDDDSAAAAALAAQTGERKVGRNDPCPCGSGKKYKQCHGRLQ

| SMILES | Percent Effect [1] | Percent Effect [2] | Percent Effect [3] | Percent Effect [4] | Percent Effect (Trypanosoma cruzi) | Percent Effect [5] | Percent Effect [6] | Percent Effect (Homo sapiens) | Percent Effect [7] | Percent Effect [8] | Percent Effect [9] |
| --- | --- | --- | --- | --- | --- | --- | --- | --- | --- | --- | --- |
| Cc1ccc2cc(C3(O)CCN(C(=O)CN4CCCC4)CC3)ccc2n1 | -2.77% | -1.39% | -1.64% | -0.537% | -4.96% | 3.53% | 11.9% | 4.91% | 2.1% | 5.13% | 0.856% |
| COC(=O)CCNC(=O)c1ccoc1CN1c2ccccc2CC1C (configuration not stated) | -4.57% | 0% | 6.85% | 8.39% | 1.98% | -18.4% | 19.9% | 9.3% | 6.25% | 3.7% | -2.6% |
| Cc1nnc(C(C)NCC2(c3c(F)cccc3F)CCCC2)o1 (configuration not stated) | -2.54% | -2.7% | -3.85% | 0.273% | -0.965% | 1.91% | 7.93% | 14.7% | 0.529% | 9.76% | -3.86% |
| NC(=O)NCC(=O)N1C[C@H]2CC[C@@H]1CN(C1Cc3ccccc3C1)C2 | -3.92% | 10.8% | -25.8% | 17.9% | -0.88% | -3.23% | 14% | 3.96% | 5.38% | 13.6% | -4.63% |
| CC1(C)Cc2ccccc2-c2nc(NCCO)[nH]c(=O)c21 | -5.03% | 13.2% | 56% | 4.58% | -3.02% | 3.55% | 20% | 31.2% | 6.38% | 13% | -12.3% |
| COc1c(CNC(c2ccc(F)cc2)c2nccn2C)c(C)nn1C (configuration not stated) | -4.41% | 23.7% | -3.24% | -2.7% | 10.9% | -0.383% | 13.4% | 10.1% | 9.31% | 29.3% | -12.6% |
| Cn1cnnc1S(=O)(=O)C1CCN(S(=O)(=O)C2CC2)CC1 | -2.77% | -2.74% | 14.5% | 1.56% | -3.72% | -2.27% | 9.41% | -3.78% | -3.23% | 2.5% | -1.03% |
| COc1cc(CNCc2c(C(C)C)nn(C)c2N(C)C)ccn1 | -0.0523% | 15.8% | -8.02% | 2.55% | 1.13% | -3.06% | 14% | -9.51% | 4.41% | 4.88% | -6.52% |
| CCc1nccn1C1CCCN(C(=O)c2cn3c(C)cccc3n2)C1 (configuration not stated) | -5.71% | 10.5% | -0.577% | 8.35% | 3.6% | -9.47% | 6.04% | -0.411% | 3.19% | 15.6% | -1.12% |
| CCc1nc(CN(C(C)=O)C2CCN(Cc3cnc(C)cn3)C2)no1 (configuration not stated) | -1.41% | 22.8% | -8.69% | -10.4% | -3.31% | 4.18% | 5.16% | 27.4% | 4.43% | 13.9% | -6.99% |
| COc1ccc(C)cc1CN1CCCC1Cn1nc(C)nc1C (configuration not stated) | -5.51% | -3.8% | -7.49% | 4.01% | 2.97% | -0.645% | 16.6% | 46.5% | 8.33% | 12.7% | -26.7% |
| COCc1noc(C2(c3ccc(Br)cc3)CCOCC2)n1 | -2.85% | -2.7% | 1.95% | -4.39% | -6.95% | 1.91% | 9.83% | 4.48% | -1.59% | 4.88% | -3.06% |
| CC(C)Nc1ccc2nc(C3CCN(C(C)C)CC3)nn2c1 | -0.345% | 8.11% | -95.9% | -2.89% | 3.91% | 26.2% | 8.54% | 7.24% | 10.9% | 8.54% | -1.81% |
| COCCN1C[C@H]2[C@@H](C1)N(Cc1ccc(C)o1)CC[C@H]2OC | -2.85% | -30.1% | -5.66% | 7.25% | 6.94% | -3.19% | 14.3% | 0.524% | 8.33% | 6.17% | -11.5% |
| CC(CNC(=O)N1CCN(CC(F)F)CC1)Cc1cccs1 (configuration not stated) | -7.32% | 2.7% | 3.08% | 1.71% | -1.17% | 2.08% | 6.34% | -5.03% | 8.91% | 1.22% | -2.29% |
| O=C(NC1(c2nnn(CCO)n2)CCCC1)c1ccccc1 | -3.12% | 8% | -5.64% | 17.4% | 3.41% | 17.7% | 1.57% | -6.59% | 6.01% | 16.1% | -4.4% |
| COCC1CN(S(C)(=O)=O)Cc2ncn(CC3CC3)c21 (configuration not stated) | -4.92% | 13.5% | -0.0233% | -3.08% | -5.38% | 0.248% | 14.2% | 27.2% | 4.3% | 8.64% | -3.62% |
| Cc1cnn(CCNCC(=O)NCC2(c3ccccc3)CCC2)c1 | -3.26% | 10.4% | 0.236% | -13.1% | -5.19% | -3.58% | 12.4% | 11.5% | 12.4% | 14.1% | -19.9% |
| Cc1cc(C2CCCN(C(=O)c3cnccn3)C2)ccn1 (configuration not stated) | 2.59% | 6.76% | 5.06% | 0.392% | -5.93% | 0.232% | 8.27% | 12.6% | 2.15% | 3.9% | 6.76% |
| CCn1ccnc1CN1CCCN(C(=O)Cn2nc(C)cc2C)CC1 | -2.55% | 0% | 9.91% | -9.39% | 1.08% | -0.21% | 3.31% | -12.9% | -1.91% | 0% | -14.3% |
| Cc1cc(NS(=O)(=O)c2ccccc2F)ccc1-n1cccc1C(=O)O | -2.35% | 2.63% | 6.59% | 4.36% | -1.27% | -7.1% | 24.1% | -10.4% | -4.25% | 0% | -2.97% |
| Cc1ccccc1CSc1nc(N)cc(N2C[C@H](O)[C@@H](N(C)C)C2)n1 | -8.01% | 5.41% | -13.8% | 0.783% | 1.07% | 1.24% | 12.6% | 5.8% | 8.6% | 18.5% | -3.84% |
